Rows were chosen to be rich in hits. Some 3.5% of all compounds tested hit in one or more screens of this group.
Pf apPOL inh: Pf-apPOL DNA polymerase inhibition; Recombinant Pf-apPOL, molecular beacon fluorescence, 1.5 h; inhibition, % at 10 µM; 0.25% of 210,000 active; AID 1794808
mHTT-CaM PPI inh: mHTT-calmodulin interaction abrogation | 3.6% of 190,000 active | inhibition, % at 15 µM | P42858 | AlphaScreen His-mHTT/GST-CaM binding, luminescence
Target sequence (P42858 whole entry, looked up, change not shown): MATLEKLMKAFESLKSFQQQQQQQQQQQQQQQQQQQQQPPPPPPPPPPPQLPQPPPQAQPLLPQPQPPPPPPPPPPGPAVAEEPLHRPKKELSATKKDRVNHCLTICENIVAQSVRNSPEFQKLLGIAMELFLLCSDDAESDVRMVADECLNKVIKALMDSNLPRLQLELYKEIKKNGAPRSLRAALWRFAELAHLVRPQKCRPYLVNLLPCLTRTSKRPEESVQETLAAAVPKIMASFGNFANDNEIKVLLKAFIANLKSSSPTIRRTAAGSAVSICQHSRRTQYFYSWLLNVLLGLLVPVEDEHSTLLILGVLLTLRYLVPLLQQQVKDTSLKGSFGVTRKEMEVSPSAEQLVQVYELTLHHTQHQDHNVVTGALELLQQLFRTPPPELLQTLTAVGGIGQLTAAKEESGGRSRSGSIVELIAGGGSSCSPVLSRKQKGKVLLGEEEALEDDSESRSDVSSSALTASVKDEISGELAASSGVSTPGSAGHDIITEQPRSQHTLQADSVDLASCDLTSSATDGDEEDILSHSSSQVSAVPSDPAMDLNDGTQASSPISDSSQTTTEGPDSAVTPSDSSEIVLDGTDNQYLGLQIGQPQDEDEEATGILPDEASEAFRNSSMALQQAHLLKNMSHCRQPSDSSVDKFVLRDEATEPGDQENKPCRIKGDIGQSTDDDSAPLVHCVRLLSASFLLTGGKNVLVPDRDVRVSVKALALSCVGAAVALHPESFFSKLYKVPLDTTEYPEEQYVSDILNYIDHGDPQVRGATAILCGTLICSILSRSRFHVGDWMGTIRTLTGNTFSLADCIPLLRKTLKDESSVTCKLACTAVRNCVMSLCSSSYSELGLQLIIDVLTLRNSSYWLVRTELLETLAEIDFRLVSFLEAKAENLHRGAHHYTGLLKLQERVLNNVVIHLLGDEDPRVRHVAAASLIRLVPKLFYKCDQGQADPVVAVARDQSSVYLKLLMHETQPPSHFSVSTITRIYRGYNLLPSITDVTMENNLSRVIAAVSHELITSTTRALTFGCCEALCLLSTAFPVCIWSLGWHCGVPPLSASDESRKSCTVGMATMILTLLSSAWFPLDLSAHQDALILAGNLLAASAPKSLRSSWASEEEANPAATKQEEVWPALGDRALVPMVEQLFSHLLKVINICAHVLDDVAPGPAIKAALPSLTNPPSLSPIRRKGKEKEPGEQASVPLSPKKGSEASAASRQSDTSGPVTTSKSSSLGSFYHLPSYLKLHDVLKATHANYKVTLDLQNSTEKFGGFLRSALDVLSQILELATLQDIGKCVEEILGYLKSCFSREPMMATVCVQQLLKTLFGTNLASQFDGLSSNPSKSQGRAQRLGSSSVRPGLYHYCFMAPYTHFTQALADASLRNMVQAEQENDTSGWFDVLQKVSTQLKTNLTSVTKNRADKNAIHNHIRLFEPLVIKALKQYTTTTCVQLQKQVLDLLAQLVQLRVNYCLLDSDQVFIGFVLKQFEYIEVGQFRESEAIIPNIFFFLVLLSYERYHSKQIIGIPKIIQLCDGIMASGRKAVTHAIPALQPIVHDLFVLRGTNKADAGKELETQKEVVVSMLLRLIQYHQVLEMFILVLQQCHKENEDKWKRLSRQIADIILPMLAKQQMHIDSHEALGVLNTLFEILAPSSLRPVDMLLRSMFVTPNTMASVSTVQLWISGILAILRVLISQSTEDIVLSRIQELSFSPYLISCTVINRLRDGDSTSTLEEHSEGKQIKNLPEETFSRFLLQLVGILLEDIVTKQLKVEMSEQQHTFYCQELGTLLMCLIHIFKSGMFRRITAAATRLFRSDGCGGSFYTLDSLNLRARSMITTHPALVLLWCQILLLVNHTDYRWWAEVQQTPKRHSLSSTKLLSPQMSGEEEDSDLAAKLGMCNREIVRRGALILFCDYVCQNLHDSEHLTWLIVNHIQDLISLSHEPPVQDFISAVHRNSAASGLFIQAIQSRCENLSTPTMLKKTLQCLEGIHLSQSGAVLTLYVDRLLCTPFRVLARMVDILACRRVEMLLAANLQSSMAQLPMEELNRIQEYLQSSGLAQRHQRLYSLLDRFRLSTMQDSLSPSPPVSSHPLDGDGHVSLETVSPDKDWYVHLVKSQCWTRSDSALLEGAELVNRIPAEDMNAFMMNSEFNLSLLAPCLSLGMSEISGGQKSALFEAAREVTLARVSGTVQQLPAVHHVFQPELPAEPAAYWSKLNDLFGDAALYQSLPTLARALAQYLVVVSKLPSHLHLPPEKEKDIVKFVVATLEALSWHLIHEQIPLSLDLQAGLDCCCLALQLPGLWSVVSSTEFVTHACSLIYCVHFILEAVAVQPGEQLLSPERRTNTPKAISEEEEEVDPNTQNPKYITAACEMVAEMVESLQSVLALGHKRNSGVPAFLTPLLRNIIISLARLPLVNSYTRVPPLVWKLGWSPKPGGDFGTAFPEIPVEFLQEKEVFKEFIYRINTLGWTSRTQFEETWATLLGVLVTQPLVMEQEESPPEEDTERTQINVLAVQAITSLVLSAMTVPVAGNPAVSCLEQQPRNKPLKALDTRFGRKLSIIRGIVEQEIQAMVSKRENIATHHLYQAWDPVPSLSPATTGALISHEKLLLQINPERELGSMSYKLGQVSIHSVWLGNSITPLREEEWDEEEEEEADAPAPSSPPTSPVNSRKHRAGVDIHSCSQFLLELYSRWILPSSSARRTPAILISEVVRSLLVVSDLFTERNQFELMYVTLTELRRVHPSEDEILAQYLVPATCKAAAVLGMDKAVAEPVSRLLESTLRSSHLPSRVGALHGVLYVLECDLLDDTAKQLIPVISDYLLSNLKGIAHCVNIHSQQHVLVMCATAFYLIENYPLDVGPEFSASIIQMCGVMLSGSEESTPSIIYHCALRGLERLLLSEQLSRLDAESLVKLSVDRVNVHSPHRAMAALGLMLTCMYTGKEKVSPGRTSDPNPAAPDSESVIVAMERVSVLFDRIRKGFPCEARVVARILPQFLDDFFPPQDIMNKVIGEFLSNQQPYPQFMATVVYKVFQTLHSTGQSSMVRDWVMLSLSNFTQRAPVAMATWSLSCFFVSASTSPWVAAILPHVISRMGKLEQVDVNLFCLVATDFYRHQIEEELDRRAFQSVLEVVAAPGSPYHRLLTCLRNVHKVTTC
Of the large screens only hits and unclear results are named; the others gave an inactive call. No stated cut-off is given here; in the data, active means inhibition above about 50%; inactive means the rest.

Cc1ccc(S(=O)(=O)N2CC(CO)(CO)C2)cc1	none
Fc1ccc(-c2noc(-c3ccc(N4CCCCCC4)nc3)n2)cc1	none
Cc1ccccc1CN1CCOCC1	none
COc1ccc(C(=O)Nc2nnc(CC(C)(C)C)s2)cc1OC	none
Cc1cc(C)n(CC2CCN(C(=O)COc3ccc(Cl)cc3Cl)CC2)n1	none
COC(=O)c1ccc(Oc2coc3c4c(ccc3c2=O)OCN(C(C)C)C4)cc1 (tested in a mixture with another compound)	none
CC1=C(C(=O)Nc2nc3ccccc3s2)C(c2cccc(Cl)c2)C2=C(CCCC2=O)N1 (stereo unspecified)	none
CCC(C)NC(=O)CSc1nc2n[nH]c(C)c2c(=N)n1-c1ccc(Br)cc1 (stereo unspecified)	mHTT-CaM PPI inh 75.0
COc1ccc(/C=C/c2nc3ccccc3[nH]2)cc1	none
COc1ccc(CC(=O)NCCOc2cc(C)cc(C)c2)cc1	none
Cc1ccc(-c2nnc(SCC(=O)Nc3ccc(C)cc3Br)o2)cc1	none
Cc1cc(C2C(C#N)=C(N)N(c3cccnc3)C3=C2C(=O)CC(c2ccccc2)C3)c(C)s1 (stereo unspecified)	mHTT-CaM PPI inh 58
COc1ccc(NC(C)=O)cc1NC(=O)Cc1cn(Cc2ccccc2)c2ccccc12	mHTT-CaM PPI inh 83
Cc1ccc(NC(=O)c2ccc(C)c(C)c2)c(Br)c1	none
CCCN1CCN(C(=O)C2CCCN(c3nccc(C)n3)C2)CC1 (stereo unspecified)	none
CC1Cc2c(NC(=O)c3ccc(Br)o3)nn(C)c2NC1=O (stereo unspecified)	mHTT-CaM PPI inh 52
Cc1ccc(NC(=O)CN2CCc3ccccc3C2C(=O)N2CCC(C)CC2)cc1C (stereo unspecified)	none
Cc1cccc(NC(=O)c2cccn2Cc2noc(C)n2)c1	none
O=C(NC1CC2CC1CN2C(=O)c1cc(F)ccc1Cl)c1ccccc1 (stereo unspecified)	none
NC(=O)c1cc2cc(Br)ccc2oc1=Nc1ccc(-c2ccccc2)cc1	none
O=C(CCc1ccccc1)Nc1nnc(SCC(=O)N2CCCCC2)s1	none
CN1CCC(CNC(=O)CSCc2ccccc2)CC1	none
CC(=O)NCc1csc(C2CCN(C(=O)c3ccc(C(C)(C)C)cc3)CC2)n1	none
CC(=O)N1/C(=C/c2ccc(N(C)C)cc2)C(=O)c2ccccc21	mHTT-CaM PPI inh 84
CCOc1ccc(CN2CCc3nc(Nc4ccc5c(c4)OCO5)ncc3C2)cc1OCC	none
Brc1ccc(Nc2nc(-c3cccnc3)nc3ccccc23)cc1	none
O=C1CN(S(=O)(=O)c2ccc(Br)cc2)c2ccccc2N1	none
COc1ccc([C@H]2CN(c3ccc(OC)cc3)C(=O)[C@@H]2CC(=O)Nc2ccc(Br)cc2)cc1	mHTT-CaM PPI inh 55
Cc1ccc(-n2nc3c(c2NC(=O)c2ccc([N+](=O)[O-])cc2)CSC3)c(C)c1	mHTT-CaM PPI inh 50
CC[C@@H]1CC=C[C@H]2[C@H]1C(=O)N(Cc1ccccc1)[C@H]2c1ccc(C(F)(F)F)cc1	mHTT-CaM PPI inh 71
Cc1ccc(Cl)cc1-n1c(SCC(=O)N2CCCC2)nc2[nH]ncc2c1=O	none
CCOc1cccc2c1OC1(C)C(C)C2NC(=O)N1c1ccc(Cl)cc1 (stereo unspecified)	none
COc1ccc(Nc2ncc3c(n2)CCN(Cc2cc(OC)c(OC)cc2OC)C3)cc1	none
O=C(NC(c1ccccc1)c1ccccc1)c1ccccn1	none
CC1=C(C(=O)Nc2ccccn2)C(c2ccccc2Cl)C2=C(CCCC2=O)N1 (stereo unspecified)	none
Brc1cccc(C2=Nn3c(nnc3-c3ccccn3)SC2)c1	mHTT-CaM PPI inh 54.4 (no result: Pf apPOL inh)
COCC(=O)N1CCc2c(c(C(=O)NCc3cccc(C)c3)nn2C)C1	none
COc1ccc(-c2cc(OC)c3c(C)oc(C)c3c(=O)c2)cc1	mHTT-CaM PPI inh 54.0
C=CCOc1ccc(C(Nc2ccccn2)c2ccc3ccc(C)nc3c2O)cc1 (stereo unspecified)	mHTT-CaM PPI inh 67
Cc1ccc(CN=Cc2[nH]c3ccc(Br)c(Cl)c3c2O)cc1	none
O=C(C(c1ccccc1)c1ccccc1)N1CCN(c2ccc([N+](=O)[O-])cc2)CC1	none
CC(=O)N1CCC2(CC1)N=C(c1ccccc1O)CC(c1ccc(F)c(Cl)c1)N2 (stereo unspecified)	mHTT-CaM PPI inh 69.2
c1ccc(-c2ccccn2)nc1	none (no result: mHTT-CaM PPI inh)
CC(C)C1N=C(c2ccc3c(c2)OCO3)CC(c2cc(Cl)ccc2O)N1 (stereo unspecified)	mHTT-CaM PPI inh 67
Cc1ccc(N2CC(NC(=O)NCCCn3ccnc3)CC2=O)cc1 (stereo unspecified)	mHTT-CaM PPI inh 98
COc1ccc(-n2nc(C(C)(C)C)cc2NC(=O)C2CCC2)cc1	none
COc1ccc(C2CC(=O)Nc3n[nH]c(-c4ccc(Cl)cc4)c32)cc1OC (stereo unspecified)	none
COCCNC(=O)c1ccn2c(-c3ccc(F)cc3)nnc2c1	none
O=C(CN1CCN(C2c3ccccc3-c3ccccc32)CC1)Nc1ccc2c(c1)OCCO2	mHTT-CaM PPI inh 58
Cc1cccc(-n2nc3c(c2NC(=O)c2ccc([N+](=O)[O-])cc2)CS(=O)(=O)C3)c1C	none
CCN1C(=O)Cc2ccccc2C1C(=O)N1CCN(c2ccc(OC)cc2)CC1 (stereo unspecified)	none
Cc1[nH]c2ccccc2c1SCCNC(=O)c1ccccc1F	mHTT-CaM PPI inh 99.0

Screening data as filed in PubChem.
